Shown are actives, neighbours in structure and some others; about 1.9% of the full set was active somewhere.
INS-1E GSIS act: primary screen for activators of insulin secretion dependent on glucose, INS-1E cells, GLuc reporter luminescence; AID 743287; INS-1E GLuc reporter insulin secretion, 2-3 h; 370,000 compounds, 0.61% hits; activation, % at 16.6 µM;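 active = lowest replicate activation of at least 40%, so every replicate reaches that level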;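 also: 0% = median of neutral control wells and 100% = median of IBMX positive control wells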
dFosB act: enhances mouse delta FosB homodimer DNA binding; purified delta FosB, TAMRA-CDK5 oligo fluorescence polarization; percent of positive-control signal above neutral wells; activation, % at 25 µM; 340,000 compounds, 0.99% hits; AID 493131;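 active = mean activation above about 17%, with every replicate also reaching it, limit read from the data, passing the limit was not always enough; inconclusive = only one of the two conditions met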
Target sequence (P13346 whole entry, looked up): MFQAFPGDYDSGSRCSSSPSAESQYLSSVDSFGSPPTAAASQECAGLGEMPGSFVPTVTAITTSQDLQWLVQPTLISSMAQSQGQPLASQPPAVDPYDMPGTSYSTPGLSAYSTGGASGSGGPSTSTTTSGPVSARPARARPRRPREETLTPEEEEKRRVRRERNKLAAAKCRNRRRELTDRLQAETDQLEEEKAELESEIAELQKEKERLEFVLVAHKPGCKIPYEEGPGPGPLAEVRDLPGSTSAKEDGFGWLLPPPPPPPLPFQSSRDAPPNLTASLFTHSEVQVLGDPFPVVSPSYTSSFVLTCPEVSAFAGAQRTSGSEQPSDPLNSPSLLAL
Neddylation inh: blocks human cullin neddylation | P61081+Q13564 | TR-FRET cullin neddylation, biochemical | inhibition, % at 25 µM | 360,000 compounds, 0.58% hits | AID 651699; in the data active = inhibition above about 36%
A1 inh: inhibitors of the anti-apoptotic protein A1, read as caspase activation; MEF A1-2A-BIM cells, Caspase-Glo 3/7 luminescence, 3 h; percent of clofoctol response, vehicle zero; caspase activation, % (concentration not given with the values); 330,000 compounds, 0.066% hits;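 active = over half of replicate activation scores above 10%, or exactly half above 10 with the replicate mean above 10; inconclusive = replicate mean below 10 yet half the replicates above 10; inactive = over half of replicates below 10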
Vif imaging: inhibitors of HIV Vif; inhibition, % at 7.49 µM; HEK293T cells, Vif self-association by quenched fluorescence, imaging, 24 h; AID 602346; 340,000 compounds, 0.35% hits; in the data active = inhibition above about 50%, passing the limit was not always enough; inconclusive = no clear call, values can overlap the other calls; inactive = below about 31%
An asterisk follows results filed as active; i = inactive; ? = inconclusive; . = no result shown; ! = a repeat was not active.

SMILES	INS-1E GSIS act	dFosB act	Neddylation inh	A1 inh	Vif imaging
Cc1ccc(C2(C)NC(=O)N(CC(=O)Nc3ccc(-c4nc5ccc(C)cc5s4)cc3)C2=O)cc1 (stereo unspecified)	44*	4	27	-2	1
O=C(NCCN1CCOCC1)c1ccc(/C=C2\Sc3ccccc3N(Cc3ccccc3F)C2=O)cc1	14	1	21	-1	-19
COCC(=O)Nc1ccc2c(c1)[C@@H]1C[C@H](CC(=O)NCc3cccnc3)O[C@@H](CO)[C@@H]1O2	9	.	.	.	.
Cn1ncc2c(Nc3ccc(O)cc3)nc(Cl)nc21	26	-6	-3	0	-2
CC1CN(S(=O)(=O)c2cccc(C(=O)N3CCC(C(N)=O)CC3)c2)CC(C)O1 (stereo unspecified)	.	1	-5	0	53*
Fc1ccc(-c2csc3nnc(SCc4cccnc4)n23)cc1	56*	-2	-24	1	.
COc1ccc(-c2[nH]ncc2/C=N\NC(=O)c2ccc(C(C)(C)C)cc2)cc1OC	-1	-9	9	0	-9
COc1ccc2[nH]c(CN3CCN(CC(C)C)C(CCO)C3)c(C)c2c1 (stereo unspecified)	.	-14	15	0	1
Cc1ccc(NC(=O)CSc2nnc(-c3ccc(S(=O)(=O)N4CCCC4)cc3)o2)cc1C	.	70*	-4	.	8
Nc1ccc(C2=Nc3cccc4cccc(c34)N2)cc1	3	41*	-11	.	-9
C[C@H](CO)N1C[C@H](C)[C@@H](CN(C)S(=O)(=O)c2ccc(Cl)cc2)Oc2ccc(NC(=O)C3CCCCC3)cc2CC1=O	-7	.	.	.	.
CCN(CC)Cc1cc(Nc2c3ccccc3nc3c4ccccc4n(C)c23)cc(CN(CC)CC)c1O	-30	66*	-15	.	-14
O=C(Nc1ccc(F)cc1)c1ccc(S(=O)(=O)N2CCOCC2)o1	-1	.	0	0	53*
COc1cc2c3nnc(-c4ccc(F)cc4)c-3cn(Cc3ccccc3)c2cc1OC	14	19*	.	0	i
Cc1ccc2nc3c(c(N)c2c1)CCN3c1ccccc1	.	10	-219	-1	-1
C[C@H](CO)N1C[C@H](C)[C@@H](CN(C)S(=O)(=O)c2ccc(F)cc2)Oc2c(NC(=O)c3cnccn3)cccc2C1=O	21	.	.	.	.
O=C(O)c1ccccc1/C=N/NC(=S)NC1CCCCC1	75*	0	-3	0	8
C[C@@H]1CCCCO[C@H](CN(C)Cc2ccc3c(c2)OCO3)[C@H](C)CN([C@@H](C)CO)C(=O)c2cc(NC(=O)c3ccncc3)ccc2O1	3	.	.	.	.
CC(CN(C)Cc1ccccc1)OC(=O)c1ccccc1F (stereo unspecified)	49*	1	7	0	-10
S=c1nc(Cc2ccccc2)[nH]c2ccccc12	9	-3	-361	-1	68*
Cc1ccc2nc(-c3ccc(NC(=O)CSCC(=O)O)cc3)sc2c1	2	-12	.	-5	3
CCCc1cc(=O)n2[nH]c(-c3ccc(OC)cc3)nc2n1	.	7	32	0	1
C[C@H]1CN([C@@H](C)CO)C(=O)Cc2cc(NS(=O)(=O)c3cn(C)cn3)ccc2O[C@H]1CN(C)Cc1ccc2c(c1)OCO2	19	.	.	.	.
CCOC(=O)/C(C#N)=C/c1cc(C)n(-c2ccc(C)cc2)c1C	-16	-1	35	-1	71*
COc1ccccc1Nc1c2ccccc2nc2ccccc12	13	37*	-14	-1	-2
SMILES	INS-1E GSIS act	dFosB act	Neddylation inh	A1 inh	Vif imaging
C[C@@H]1CN([C@H](C)CO)S(=O)(=O)c2ccc(-c3cccc(C#N)c3)cc2O[C@H]1CN(C)C	-1	.	.	.	.
COCCn1c(-c2ccc3ccccc3c2)nc2c1c(=O)[nH]c(=O)n2CC(C)C	48*	-21	.	-1	27
CN(C(=O)[C@H]1O[C@@H](n2cnc(C(N)=O)n2)[C@H](O)[C@@H]1O)c1ccccc1	187*	.	.	.	.
COc1ccc(Nc2c3c(nc4ccccc24)CCC3)cc1	74*	5	-12	0	0
COc1ccc(Nc2nnc(SCC(=O)NC3CC3)s2)cc1	13	3	5	1	8
CCOc1ncccc1C(=O)Nc1ncc(C)s1	110*	-14	7	0	-5
CC(=O)c1ccc(NC(=O)c2ccc(NC(=O)CCS(=O)(=O)c3cccs3)cc2)cc1	23	-5	6	-4	-2
CC(=O)Nc1ccc(S(=O)(=O)Nc2cccc(-c3nc4ccccc4o3)c2)cc1	.	-7	.	-2	-3
C=C(C)CN(CC)C(=O)CSc1nc2ncc(Cl)cc2[nH]1	.	-14	2	1	-1
O=C1c2cccc3c([N+](=O)[O-])ccc(c23)C(=O)N1CCc1ccccn1	-3	2	21	0	9
COc1ccc(CCNc2c3ccccc3nc3ccccc23)cc1OC	8	30*	33	1	-2
COc1cc(OC)cc(C(=O)NNC(=O)c2ccc3c(c2)OCCO3)c1	.	11	7	-3	14
COc1ccc2c3c(n(C)c2c1)[C@H](CO)N(C(=O)c1ccccc1)CC31CN(C)C1	9	.	.	.	.
CSc1nc(Cl)cc(N2CCOCC2)n1	53*	2	-6	1	9
Cc1ccc(S(=O)(=O)N(c2cccc(C(F)(F)F)c2)C2C=CS(=O)(=O)C2)cc1 (stereo unspecified)	-5	-10	-1	0	7
O=C(CN1C(=O)CCC1=O)Nc1cccc2c1C(=O)NC2=O	41*	-4	27	0	0
CCCSc1cc(NCCOC(=O)CCC)c([N+](=O)[O-])c2nonc12	14	-8	-18	-1	5
O=C(Nc1nonc1NC(=O)c1cccs1)c1cccs1	133*	-3	4	0	-42
C[C@@H]1CCCCO[C@H](CN(C)S(=O)(=O)c2cccs2)[C@H](C)CN([C@H](C)CO)C(=O)c2cc(NC(=O)Nc3ccccc3)ccc2O1	0	.	.	.	.
Cc1cc(C)cc(OCC(=O)Nc2ccc(N3CCCC3)cc2)c1	.	65*	10	0	-1
CCC(=O)Nc1ccc2c(c1)OC[C@H](C)N(C(=O)C1CC1)C[C@H](C)[C@@H](OC)CN(C)C2=O	4	.	.	.	.
Cc1ccc(C2=NOC(C)(c3nnc(-c4ccncc4)o3)C2)cc1 (stereo unspecified)	0	2	-18	0	135*
O=S(=O)(NCC[C@H]1CC[C@H](NS(=O)(=O)c2cccc(F)c2)[C@@H](CO)O1)c1cccc(F)c1	-9	.	.	.	.
CCOc1ccc(N=C2NC(=O)S/C2=C\c2ccc(Cl)cc2)cc1	44	2	-3	1	0
COC(=O)C[C@@H]1C[C@@H]2c3cc(NS(C)(=O)=O)ccc3O[C@@H]2[C@@H](CO)O1	26	.	.	.	.
